Screening data: PubChem BioAssay, National Center for Advancing Translational Sciences (NCATS)
Sampled rows, rich in hits. Any-hit rate of the full collection: about 3.6%.
TRHR PAM: TRH receptor (human) allosteric enhancement; P34981; TRHR cells, fluo-8 calcium fluorescence, EC20 TRH enhancement; enhancement, % at 2 µM; 0.66% of 360,000 active; AID 493056; in the data active = enhancement above about 30%; note: 0% is about no effect
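Enhancer read-out: after compound pinning and an initial kinetic agonist-mode read, an EC20 of TRH (10 nM final) was injected and fluo-8 calcium signal (Ex 480/Em 530) followed at 1 s/cycle for 100 cycles in TRHR-expressing cells.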
D1 potentiator: enhances dopamine response at the human D1 receptor | P21728 | HEK293 TREx D1 cells, calcium flux, dopamine EC20 potentiation | potentiation, % at 10 µM | 0.036% of 360,000 active | AID 504651; in the data active = potentiation above about 30%; note: 0% is about no effect
Target sequence (P21728 whole entry, looked up): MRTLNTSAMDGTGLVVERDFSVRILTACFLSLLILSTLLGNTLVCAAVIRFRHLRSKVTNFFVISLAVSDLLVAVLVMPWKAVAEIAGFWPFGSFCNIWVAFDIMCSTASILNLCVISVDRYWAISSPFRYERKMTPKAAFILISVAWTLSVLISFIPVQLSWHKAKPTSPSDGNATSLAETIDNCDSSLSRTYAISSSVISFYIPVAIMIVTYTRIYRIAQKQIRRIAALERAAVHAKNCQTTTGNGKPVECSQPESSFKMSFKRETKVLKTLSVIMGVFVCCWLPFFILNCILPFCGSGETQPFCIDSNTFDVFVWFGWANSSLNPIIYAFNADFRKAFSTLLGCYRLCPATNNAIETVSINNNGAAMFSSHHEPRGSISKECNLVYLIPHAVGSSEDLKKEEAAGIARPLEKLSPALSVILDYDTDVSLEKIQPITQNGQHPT
LDHA inh: blocks human lactate dehydrogenase A; purified LDHA, NADH/diaphorase-resazurin fluorescence; stronger effect = lower value; activity change, % (values are at about 110 or 230 µM); 0.15% of 480,000 active; in the data active = activity change below about -30%; inconclusive = mostly about -25% to -30%;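 note: plate controls were DMSO wells for no effect and wells without enzyme for full effect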
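Human LDH5 (2 nM) was incubated with 0.06 mM NADH and 0.2 mM pyruvate for 5 min at room temperature in Tris pH 7.4. Remaining NADH was coupled through diaphorase/resazurin, and resorufin fluorescence was read at 0 and 20 min.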
TRHR ag: TRH receptor (human) agonism. P34981. TRHR cells, calcium flux fluo-8, FDSS agonist mode. activation, % at 2 µM. 0.18% of 360,000 active; note: 0% is about no effect
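TRHR-expressing cells loaded with fluo-8 calcium dye; 23 nL library compound pin-transferred, kinetic FDSS fluorescence (Ex 480/Em 530) recorded about 180 s for agonist-induced calcium release, before a 10 nM TRH EC20 addition for potentiator mode.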
D1 agonist: agonists of human D1 dopamine receptor | P21728 | HEK293 T-REx D1 cells, calcium flux, agonist mode | activation, % at 2 µM | 1% of 360,000 active | AID 504660; note: 0% is about no effect
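Inducible HEK293 T-REx D1 cells, force-coupled to calcium signalling, were plated at 4000 cells/well with tetracycline and held overnight at 30 C. After no-wash calcium dye loading, compound-evoked calcium rise over 180 s flagged agonists.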
D1 antag: human D1 dopamine receptor antagonism | P21728 | HEK293 TREx D1 cells, calcium flux, dopamine EC80; stronger effect = lower value | activity change, negative = inhibition, % at 10 µM | 3.2% of 360,000 active | AID 504652; in the data active = activity change below about -30%; note: % is set by controls: 0 for no effect and ±100 for the full control effect
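Using tetracycline-induced force-coupled D1 Hek293 cells and a calcium dye, signals were followed for 180 s after compound, then for 180 s after EC80 dopamine, to detect inhibitors.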
Starred values were filed as active, the others as inactive; ? = inconclusive; · = no result shown. Cut-off read from the data, not from the text of the source, unless noted: active = activation above about 30%; inactive = the rest.

SMILES | TRHR PAM | D1 potentiator | LDHA inh | TRHR ag | D1 agonist | D1 antag
Cc1cccc(-c2cc(=O)c3cc(NC(=O)c4ccccc4F)ccc3o2)c1 | · | · | -2 | · | · | ·
N#Cc1cc(C(=O)c2cc(F)ccc2O)cn(C2CCCCC2)c1=O | · | · | 1 | · | · | ·
Oc1ccccc1CNc1nc2ccccc2n1CCN1CCCCC1 | 6 | 4 | 0 | -1 | 3 | 4
C=CCc1ccccc1OCC(O)CNC(C)C (stereo not given) | 3 | -5 | -17 | 1 | 4 | -36*
Cc1ccc(NC(=O)/C(C#N)=C/c2ccc(C)s2)c(C)c1 | -5 | -2 | -1 | 0 | 43* | 4
Cc1ccc(NC(=O)C(OC(=O)c2ccc(O)cc2)c2ccccc2)cc1Cl (stereo not given) | -4 | 3 | 0 | 1 | 8 | -41*
CCN(C(=O)c1ccc2c(=O)n3c(nc2c1)CCCCC3)c1ccc(F)cc1 | -12 | -6 | -5 | 0 | 1 | -2
S=C(NCCC12CC3CC(CC(C3)C1)C2)Nc1ccc(Cl)cc1 | · | · | 3 | · | · | ·
O=C(Nc1ccccc1N1CCCC1)c1ccc([N+](=O)[O-])o1 | 0 | 0 | 4 | -1 | 2 | 2
Cc1nc(-c2ccc(F)cc2)sc1CCNC(=O)c1cccs1 | 16 | -3 | -5 | -1 | 10 | -64*
O=C(/C=C/c1cccc([N+](=O)[O-])c1)NCCN1C(=O)S/C(=C\c2ccc(F)cc2)C1=O | -3 | -4 | -5 | 0 | 4 | -40*
COc1cc(OC)cc(C(=O)NCCn2ccc3ccccc32)c1 | -3 | -5 | -4 | -1 | 3 | -16
Cc1ccc(C)c(OCC(O)Cn2nc(C)c3ccccc3c2=O)c1C (stereo not given) | · | · | 3 | · | · | ·
CCc1nc(N)c(C#N)c(-c2ccc(OC)c(OC)c2)c1C | 20 | 0 | -4 | -1 | 0 | -16
Cc1cccc(C(=O)Nc2ccc3c(c2)C(=O)NC3=O)c1 | 8 | -7 | -5 | -1 | 1 | -4
COc1cccc(-c2nc(CS(=O)(=O)CC(=O)Nc3cccc(C(F)(F)F)c3)c(C)o2)c1 | · | · | -30* | · | · | ·
C/C(=N/Nc1cc(C)c2ccccc2n1)c1ccc([N+](=O)[O-])cc1 | · | · | -3 | · | · | ·
CC(C)(C)C(=O)/C=c1/[nH]c(=O)/c(=C/c2ccc(F)c(F)c2)s1 | · | · | -1 | · | · | ·
COc1ccc(NC(=O)CN2C(=O)c3cccnc3Sc3ccccc32)cc1OC | -8 | -4 | 6 | -1 | 1 | 11
CC1CCN(c2nc3ccc(C(=O)N4CCN(Cc5ccc6c(c5)OCO6)CC4)cc3s2)CC1 | 5 | · | 1 | -1 | 3 | -31*
CC(C)c1ccc(Nc2c(-c3ccccn3)nc3ccccn23)cc1 | -6 | 0 | 4 | 0 | 4 | -34*
CC1(c2ccc(OC(F)F)cc2)NC(=O)N(CC(=O)N2CCN(C(=O)c3ccco3)CC2)C1=O (stereo not given) | -3 | -1 | -4 | 0 | 2 | -30*
O=C(c1cc(-c2ccc(Cl)cc2)on1)N1CCc2ccccc2C1 | -1 | -5 | -3 | 1 | 2 | -1
O=C1OC[C@H](Cc2ccc3c(c2)OCO3)/C1=C\c1ccc2c(c1)OCO2 | 9 | 0 | 1 | 0 | 20 | -33*
CCOc1ccc(CC(=O)NCCc2sc3nc(-c4ccc(F)cc4)nn3c2C)cc1 | 43* | -3 | -4 | 0 | 4 | ·
SMILES | TRHR PAM | D1 potentiator | LDHA inh | TRHR ag | D1 agonist | D1 antag
CCC(C)NC(=O)C(=O)NCCc1c[nH]c2ccccc12 (stereo not given) | · | · | 0 | · | · | ·
CC(C)CC1(C(=O)NCc2cc(F)cc(C(F)(F)F)c2)C=CCN1C(=O)c1ccccc1 (stereo not given) | -19 | 0 | -9 | -1 | -1 | -30*
COc1ccc(-c2cc(NC(=O)c3cccs3)n(C3CCS(=O)(=O)C3)n2)cc1 (stereo not given) | · | · | 3 | · | · | ·
O=C(COC(=O)c1cc2ccccc2[nH]1)c1ccccc1 | · | · | 13 | · | · | ·
Cc1nc(-c2ccc(C)c(S(=O)(=O)N3CCC(C(=O)NCc4ccc(Cl)cc4)CC3)c2)no1 | 30* | 2 | 2 | 0 | 1 | -17
O=C1CSC(c2ccc(Cl)cc2Cl)N1c1ccccn1 (stereo not given) | -9 | 30* | -5 | -1 | 1 | 0
Cc1ccc(S(=O)c2ccc(NC(=O)C3CC3)cc2C#N)cc1 (stereo not given) | 0 | -9 | -6 | 1 | 25 | -31*
COc1ccc(-n2nc3c(N4CCC(C(=O)NCCc5ccccc5C)CC4)nnc(C)c3c2C)cc1 | 7 | 13 | -5 | -1 | 3 | 12
COc1ccc(-c2cc(C(=O)OCC3CCCO3)c3ccccc3n2)cc1OC (stereo not given) | · | · | 3 | · | · | ·
O=C1c2ccccc2C(=O)N1Cc1ccco1 | -4 | -3 | -5 | 0 | 0 | -10
O=C(C[n+]1cc(-c2ccc(Cl)cc2)n2c1CCC2)N1c2ccccc2Sc2ccccc21 | -6 | -2 | -3 | 0 | 9 | -3
Cc1ccc(-c2noc(COc3ccc(Br)c(C)c3)n2)cc1 | -1 | -7 | -2 | 1 | 12 | -4
COc1ccc(-c2nc(CN3CCC(C(=O)NCc4ccc(C)cc4)CC3)c(C)o2)cc1OC | -4 | -6 | 5 | 0 | 0 | -31*
CCCOc1ccc(C(=O)Nc2sc3c(c2C(=O)OCC)CCCCC3)cc1 | 5 | -1 | -4 | 0 | -1 | -31*
O=S(=O)(c1ccccc1)N1CCN=C1SCc1cccnc1 | 5 | 3 | 1 | 0 | -1 | -9
COc1ccc(CCn2c(-c3ccco3)nc3ccccc3c2=O)cc1OC | -2 | 1 | 2 | -1 | 0 | 13
O=C(NCc1nnc(-c2cc3ccccc3[nH]2)s1)c1ccccc1 | -3 | -5 | -3 | 1 | 3 | 4
CCOc1cc(CNCC(C)C)cc(Cl)c1OCc1ccccc1 | -4 | 18 | -2 | 0 | 47* | 9
CC1(C)CC(N2CCN(Cc3ccccc3)CC2)=CC(=[N+]2CCCCC2)C1 | 1 | -3 | -43* | 1 | 2 | -9
O=C(N/C(=C\c1ccccc1)C(=O)N1CCOCC1)c1ccco1 | 30* | -2 | -8 | -1 | 3 | -11
COC(=O)c1c(SC)nc2ccccc2c1OCc1cc(C)ccc1C | 13 | -2 | 2 | -1 | 31* | 17
CC(C)(C)NC(=O)C(c1c[nH]c2ccccc12)N(C(=O)Cn1nnc(-c2ccc(Cl)cc2)n1)c1ccccc1F (stereo not given) | -3 | 50* | -3 | 0 | 5 | -7
